In ChEMBL document CHEMBL4513216, “Probing the Open Global Health Chemical Diversity Library for Multistage-Active Starting Points for Next-Generation Antimalarials” (ACS Infect Dis, 2020) one finds INHIBITION data, which are given here for 67 compounds.

Hit rate of the full screen: of about 65,000 compounds, about 2,100 (3.2%) showed an effect of 50% or more. The median lay at about -52%. Only a selection was taken, and strong results are over-represented in it overall.

The assay has as its system Plasmodium falciparum. Briefly: Screen against P. falciparum Asexual Blood Stage (ABS), at 5uM. It counts as functional, Dd2. The settings on record: tested at 5 uM.
On to `Cc1ccc(C(CNCc2ncc[nH]2)N2CCOCC2)s1` (configuration not stated), for which the INHIBITION is recorded as 34.5%.
The same measure for `CCn1ccc(-c2cc(NCCCOc3ccccc3C)nc(C)n2)n1`: -2.89%.
Consider `CCN(CC)S(=O)(=O)N1CC[C@H](c2ccccc2)[C@H]2NCCCC[C@H]21`, for which the INHIBITION came out at 57.7%.
Consider `C[C@@H]1CN(C2(C(=O)N3CCNCC3)Cc3ccccc3C2)C[C@H](C)O1`, for which the INHIBITION is 63.4%.
As to `Cc1cc(=O)n2nc(Oc3cccc(I)c3)sc2n1`, the INHIBITION stood at 56.4%.
For `Cc1nc(C)n(CC2CCCN(CC(=O)Nc3cc(C)on3)C2)n1` (configuration not stated), the INHIBITION was 3.79%.
As for `CCc1ccc(CN2CCC3(CC2)C(=O)N(C)CCN3CC2CC2)cc1`, the INHIBITION is reported as 68.9%.
Regarding `COc1ccc(COCC(O)CNC(=O)c2ccncc2)cc1` (configuration not stated), the INHIBITION is reported as -119%.
As to `COc1ccc(F)c(-c2cc(C)nc(N)n2)c1`, the INHIBITION is -23.9%.
Consider `Cc1csc(N2CCCN(C3Cc4ccccc4C3)CC2)n1`, for which the INHIBITION is -1.32%.
Next, `Cc1csc(N2CCCN(C(=O)C3(C#N)CCCCC3)CC2)n1`: -43.4%.
For `O=c1[nH]ccc2cc(-c3cc(O)cc(CCC4CCCCN4)c3)ccc12` (configuration not stated), the INHIBITION is reported as -57.5%.
For `O=C1CC(NCc2ncc[nH]2)CN1CCc1cccc(Cl)c1` (configuration not stated), the INHIBITION was -17.4%.
The same measure for `CCn1c(=O)nc(N)c2c(-c3ccc(OC)cc3)csc21`: -67.6%; for `O=C(Nc1ccccc1)C1CN(Cc2ccco2)CC12CCOCC2` (configuration not stated): -3.58%.
Consider `Cc1cccc(CN2CCc3c(COCC(=O)N(C)C)nn(C)c3C2)n1`, for which the INHIBITION is -107%.
Next, `Cc1cc(CN2CCC(C3CCN(CC(C)C)CC3)C2)[nH]n1` (configuration not stated): -10.5%.
With `Cc1cccc(CNC(C)c2ccc(OCC(=O)NC3CC3)cc2)c1` (configuration not stated), the INHIBITION was -21%.
Turning to `COCCNC(=O)c1nnc2ccc(N3CCOCC3)cc2n1`, the INHIBITION is -19.6%.
In the case of `Cc1ccsc1C(Cc1ccccc1)NC(=O)CNC(=O)C1CC1` (configuration not stated), the INHIBITION came out at 69.9%.
Regarding `Cc1ccnn1CC(=O)N(C)Cc1cnn(-c2ccccc2)c1`, the INHIBITION is on record as -96.8%.
Regarding `OC(c1ccccn1)C1CCN(Cc2cc3n(n2)CCNC3)CC1` (configuration not stated), the INHIBITION was -27.2%.
`CCC1=N[C@@]2(CC[C@@H]3CN(C(=O)NCc4ccccc4C)C[C@@H]32)C(=O)N1`: the INHIBITION is listed as -16%.
The same measure for `Cc1cc(C2CCCN(C(=O)COc3cccc(F)c3)C2)n[nH]1` (configuration not stated): -49.4%; for `Cc1cc(C)n(C2CN(CC(O)c3ccc4c(c3)OCO4)C2)n1` (configuration not stated): 43.5%; for `Cn1ccnc1CCNC(=O)C1CCCN(Cc2cccc(F)c2)C1` (configuration not stated): 59.3%.
With `Cn1cc(NS(=O)(=O)c2ccc3c(c2)CCCC3)ccc1=O`, the INHIBITION is listed as -133%.
Next, `Cc1nc(C2(O)CCCNCC2)sc1CCOc1ccc(F)c(F)c1` (configuration not stated): 54.5%; `CSc1cccc(NC(=O)N2CCC3(CCC(=O)N(C4CC4)C3)CC2)c1`: -19.6%; `CN(C)c1ccc(C(=O)N(CCO)CC2CC2)c(F)c1`: -93.3%.
On to `CCN(C(=O)CCOC)C(c1ccc(Cl)cc1)c1ccccn1` (configuration not stated), for which the INHIBITION turned out to be -56.9%.
Next, `O=C1CC2(CCCNC2)C(=O)N1Cc1ccc(Cl)cc1` (configuration not stated): 51.8%; `O[C@H]1CCN(CC2CC2)[C@H]1Cc1ccncc1`: -6.99%; `O=C(NCc1cc(=O)n2c(n1)CN(CC1CC1)CCC2)c1ccsc1`: -69.7%.
As to `CCS(=O)(=O)N1CCc2cc(C(=O)NC)c(NCC3CC3)nc2CC1`, the INHIBITION amounted to -28%.
As for `Cc1ccc2nc(C)cc(NCCNS(=O)(=O)c3cccnc3)c2c1`, the INHIBITION was determined as 62.9%.
For the compound `CSCc1noc(CNS(=O)(=O)c2cccc(C(=O)NC3CC3)c2)n1`, the INHIBITION is -45.3%.
For the compound `CCS(=O)(=O)Nc1ccc2oc(C)c(C(=O)OC)c2c1`, the INHIBITION is -54.7%.
On to `Cn1c(=O)cc(C(=O)NC(Cc2ccsc2)c2cccnc2)[nH]c1=O` (configuration not stated), for which the INHIBITION stood at -41.8%.
`CCc1nnsc1C(=O)NCc1nnc2n1CCC2`: the INHIBITION is on record as -217%.
As for `COc1ccnc(N2CCC(OCCN3CCCCC3)C2)n1` (configuration not stated), the INHIBITION stood at 51.2%.
On to `O=C(NC1CCNCC1)C1(N2CCCCC2)Cc2ccccc2C1`, for which the INHIBITION was 62.9%.
As for `CS(=O)(=O)CCN1CCN(c2ccc(Cl)cn2)CC1`, the INHIBITION was 0.0372%.
Consider `CC(=O)N1CCC[C@@H](NCc2c[nH]c3ccccc23)[C@@H]1c1ccc(C)s1`, for which the INHIBITION is 14.4%.
For `Fc1cc(Oc2ccc(C(F)(F)F)cn2)cc(F)c1CN1CCCC1`, the INHIBITION is 24.4%.
Turning to `Cc1c[nH]c(CN2CCOC(c3ccc(Cl)cc3)C2)c(C)c1=O` (configuration not stated), the INHIBITION is listed as -11.4%.
With `O=C1NCCCC12CCN(Cc1ccc(SC3CCCCC3)o1)C2` (configuration not stated), the INHIBITION came out at 56.4%.
`CC(=O)N1CC[C@H]2[C@H](C[C@@H](Cn3cncn3)N2c2nccs2)C1`: the INHIBITION amounted to -33.8%.
With `COCCc1noc(C2CCCN(c3ncnc4c3CCC4)C2)n1` (configuration not stated), the INHIBITION was -100%.
`COc1ccc(CCN(C)CCS(=O)(=O)c2ccc(Cl)cc2)cc1OC`: the INHIBITION is -7.75%.
Take `Cc1cccc(CN(Cc2cccnc2)C2CC(C)(C)NC(C)(C)C2)n1`: the INHIBITION was 42.9%.
Turning to `CC(C)N(C)Cc1cnc2n1CCN(C(=O)Cc1ccsc1)C2`, the INHIBITION is on record as -45.1%.
For `Cc1cc(C)n(C2CN(CC(O)c3ccc(S(C)(=O)=O)cc3)C2)n1` (configuration not stated), the INHIBITION stood at -123%.
Next, `CN(Cc1cncnc1)[C@@H]1CN(Cc2ccco2)C[C@@H]2CCCO[C@@H]21`: -7.65%.
Regarding `CC(C)(C(=O)NCC1CCN(Cc2ccccn2)C1)c1ccccc1` (configuration not stated), the INHIBITION turned out to be 40.4%.
Regarding `CCOC(=O)C1CCN(C(=O)CN2CCCC2c2ccccc2C)CC1` (configuration not stated), the INHIBITION is listed as 28.2%.
Next, `COc1ccc(F)c(CN2CCCC(O)(CNCc3ncc[nH]3)C2=O)c1` (configuration not stated): -93.5%; `CCN(CC)C(=O)C1CCCN1C(=O)c1cccc(-n2cnnn2)c1` (configuration not stated): -72.5%; `Cc1cc2[nH]c(=O)oc2cc1S(=O)(=O)N1C[C@@H](N(C)C)[C@H](C(C)C)C1`: -101%.
As for `CC(C)(C)NS(=O)(=O)c1ccccc1CNCc1ccccc1`, the INHIBITION is given as 43.3%.
Consider `C[C@@H]1CN(C(=O)c2nc3ccc(Cl)cn3c2-c2ncc[nH]2)C[C@H](C)O1`, for which the INHIBITION was 49.4%.
For the compound `CCOc1ccc(N2CCCN=C2NC(=O)c2ccc(Cl)cc2)cc1`, the INHIBITION was -71.7%.
Turning to `O=C(CC1CC1)N1CCC2(CCCN(CCOc3ccccc3)C2)C1` (configuration not stated), the INHIBITION is 57.8%.
The same measure for `O=C(COc1ccc(F)cc1)N1CCO[C@H]2[C@@H](OCC3CC3)CC[C@@H]21`: -24%; for `Cn1ccnc1CN1CCC2(COCCN(S(=O)(=O)C3CC3)C2)C1` (configuration not stated): -106%.
Take `Cc1ccc(C)c(S(=O)(=O)N2CCN(C)C3(CCC(=O)N(C)CC3)C2)c1` (configuration not stated): the INHIBITION is given as -107%.
Regarding `CN(C)C(=O)c1cn[nH]c1C1(C)CCCN(Cc2ccccn2)C1` (configuration not stated), the INHIBITION is reported as -73.2%.
